# About 14,000 (4.5%) of roughly 310,000 compounds showed an effect of 50% or more. The effect is printed as a negative number. This is one part of a sample in which strong results are shown more often than they occur.
# Target: human ether-à-go-go-related gene (hERG) potassium channel (human, UniProt Q12809)
# Assay: primary screen, population patch clamp on CHO cells stably expressing hERG; higher = less effect of the substance
# 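Also: peak tail current of the secondary pulse compared with the same well before compound.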
# Chain of human ether-à-go-go-related gene (hERG) potassium channel (Q12809 whole entry, looked up): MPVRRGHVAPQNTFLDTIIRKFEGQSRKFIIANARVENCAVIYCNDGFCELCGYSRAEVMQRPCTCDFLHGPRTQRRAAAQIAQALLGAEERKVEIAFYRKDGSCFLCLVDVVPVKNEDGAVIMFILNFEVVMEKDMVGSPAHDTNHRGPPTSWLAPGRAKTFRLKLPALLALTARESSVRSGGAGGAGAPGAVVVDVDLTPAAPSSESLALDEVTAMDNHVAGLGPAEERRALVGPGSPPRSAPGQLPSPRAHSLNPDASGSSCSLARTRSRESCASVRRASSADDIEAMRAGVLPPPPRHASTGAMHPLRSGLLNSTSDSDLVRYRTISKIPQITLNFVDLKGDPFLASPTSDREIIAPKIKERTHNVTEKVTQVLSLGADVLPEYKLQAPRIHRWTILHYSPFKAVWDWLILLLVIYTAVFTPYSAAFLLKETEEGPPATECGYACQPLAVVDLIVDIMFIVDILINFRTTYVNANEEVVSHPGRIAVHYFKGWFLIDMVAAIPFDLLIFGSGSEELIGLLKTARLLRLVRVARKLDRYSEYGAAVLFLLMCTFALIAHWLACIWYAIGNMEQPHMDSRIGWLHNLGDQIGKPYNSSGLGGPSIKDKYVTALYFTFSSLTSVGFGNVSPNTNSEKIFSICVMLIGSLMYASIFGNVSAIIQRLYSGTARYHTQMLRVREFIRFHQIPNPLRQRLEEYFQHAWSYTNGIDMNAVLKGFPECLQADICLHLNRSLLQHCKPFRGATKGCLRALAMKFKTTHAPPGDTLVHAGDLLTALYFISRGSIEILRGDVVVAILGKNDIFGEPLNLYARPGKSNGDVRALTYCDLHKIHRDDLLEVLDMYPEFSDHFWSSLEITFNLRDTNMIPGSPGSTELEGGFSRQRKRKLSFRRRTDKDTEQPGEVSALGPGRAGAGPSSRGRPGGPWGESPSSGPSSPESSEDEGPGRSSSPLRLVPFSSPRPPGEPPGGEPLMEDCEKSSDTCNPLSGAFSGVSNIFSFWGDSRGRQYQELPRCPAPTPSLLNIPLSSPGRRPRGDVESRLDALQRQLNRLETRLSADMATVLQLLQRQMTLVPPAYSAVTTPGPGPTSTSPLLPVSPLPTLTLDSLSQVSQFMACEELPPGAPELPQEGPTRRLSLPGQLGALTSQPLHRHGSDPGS
row,Structure (SMILES),"hERG current change (%, negative = inhibition) at 10uM"
1,COc1cc(CCC(=O)Nc2ccc(Cl)c(C(F)(F)F)c2)cc(OC)c1OC,13.1%
2,CC1(C)Cc2c(C#N)c(N3CCN(C(=O)c4ccco4)CC3)nc(Cc3ccccc3)c2CO1,-25.3%
3,O=c1c2c3c(sc2nc2n1CCCCC2)C(O)CCC3 (stereo not drawn),3.27%
4,CCN(CC)CCn1c(=N)n(CC(O)c2ccco2)c2ccccc21.Cl (stereo not drawn),-73.2%
5,CCCCOc1ccc(-c2nnc(N)s2)cc1,2.84%
6,CN(C)CCN(C)Cc1ccccc1Sc1cccc2ccccc12.Cl,-65.3%
7,COCCCNC(=O)CNC(=S)N(Cc1ccccc1F)C1CCCCC1,4.18%
8,COc1nc(OC)nc(N2CCC(C(=O)NCc3ccc(F)cc3)CC2)n1,-44.9%
9,CCOC(=O)c1[nH]c2ccc(Br)cc2c1NC(=O)CCN1CCOCC1,2.43%
10,O=C(NCc1ccc(F)cc1)C(c1ccccc1)c1ccccc1,4.43%
11,Cc1ccc(C)c(NS(=O)(=O)c2ccc(-c3cnc(C4CC4)o3)cc2)c1,4.27%
12,Cc1ccc(NC(=O)/C=C\C(=O)NCC(=O)O)cc1,0.434%
13,Cc1c(CCO)sc[n+]1CC(=O)OCCC12CC3CC(CC(C3)C1)C2.[Cl-],11.8%
14,COc1ccc(NC(=O)CN2CCN(C3c4ccccc4-c4ccccc43)CC2)c(OC)c1,-10.5%
15,CN1C(=O)C2ON(c3ccccc3)C(c3cccs3)C2C1=O (stereo not drawn),-13.6%
16,O=C(c1ccccc1)C1CCN(CC(=O)N2CCN(c3ccccc3)CC2)CC1,-14.9%
17,Clc1ccc2nc(N3CCNCC3)nc(-c3ccccc3)c2c1,-59.1%
18,Cc1ccc(C2(C)NC(=O)N(CC(=O)NNC(=O)c3ccoc3C)C2=O)cc1 (stereo not drawn),26.6%
19,CC[n+]1cccc(-c2nc3ccccc3s2)c1.[I-],-0.683%
20,CC1CCN(C2=NN3C(=N)/C(=C\c4ccc(OC(=O)c5ccco5)cc4)C(=O)N=C3S2)CC1,12.6%
21,Cc1ccc(NC(=O)c2ccc(NCCCN3CCC(C)CC3)c([N+](=O)[O-])c2)c(C)c1,-19.4%

row,Structure (SMILES),"hERG current change (%, negative = inhibition) at 10uM"
1,CN1CCN(CC(=O)Nc2ccc(OCc3ccccc3)cc2)CC1.Cl,-9.11%
2,CC(=O)c1ccc(Nc2cc(C)nc3ccccc23)cc1,-31.3%
3,CN(C)CCCSc1nc(-c2ccccc2)nc2c1CCC2,-50.3%
4,CCOC(=O)N1CCN(C(=O)CS(=O)(=O)Cc2nc(-c3ccccc3F)oc2C)CC1,-13.6%
5,COc1ccc(-c2cc(=O)oc3cc(OC(C)C(=O)NCCCn4ccnc4)ccc23)cc1 (stereo not drawn),-50.8%
6,O=C(CN1C(=O)c2ccccc2C1=O)NCC(=O)OCC(=O)c1ccc(Cl)cc1,16.2%
7,Cc1ccc(-n2ncc3c2CC(C)(C)CC3NC(=O)CCc2ccc(=O)[nH]n2)cc1 (stereo not drawn),-11.2%
8,CCCCCCCCN1[C@@H](CC(=O)OC)c2cc(C(F)(F)F)ccc2S1(=O)=O,1.99%
9,CCCn1nc(C(=O)OCC(=O)Nc2cccc(OC)c2)c2ccccc2c1=O,3.96%
10,COc1ccc(C)cc1NC(=O)c1ccc2c(SCC(=O)O)c3c(nc2c1)CCCC3,10.9%
11,O=C(NCC1CCCO1)C1CCN(C2CCN(Cc3ccco3)CC2)CC1 (stereo not drawn),-51%
12,CCN(CC)CCOC(=O)c1c(C)oc2ccc(OC)cc12.Cl,-36.6%
13,CCN1CCCC1CNC(=O)c1cn(CC)c2ccc(S(=O)(=O)N3CCCCCC3)cc2c1=O (stereo not drawn),-66.5%
14,COc1ccc(CCNC(=O)C(=O)NCC2CCCN2S(=O)(=O)c2cccs2)cc1 (stereo not drawn),-32.9%
15,COc1ccc(-c2noc(CN(C)C(=O)CCN3C(=O)[C@H]4CC=CC[C@H]4C3=O)n2)cc1,-2%
16,COc1ccccc1-c1oc2ccccc2c1C#CCCCCO,22.6%
17,O=C(NNC1=Nc2cccc3cccc1c23)c1ccc(Br)cc1,4.78%
18,COc1cc(/C=N/NC(=O)CCc2n[nH]c(=O)[nH]c2=O)ccc1O,-0.627%
19,O=C(CCSCCc1ccccn1)Nc1c(F)c(F)c(F)c(F)c1F,-23.3%
20,O=C(NCc1ccc2c(c1)OCO2)c1ccncc1,-12.6%
21,CCOC(=O)CSc1ncc(-c2ccc([N+](=O)[O-])cc2)[nH]1,-61%

# From paper PMC4336329 (PLoS ONE, 2015)
